In PubChem BioAssay (NCI) one finds growth data, which are given here for 37 molecules.

The panel holds about 83,000 compounds, 20% with a hit somewhere; the sample as a whole holds those more often.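 Step 1: grow cells in 96-well plates. Step 2: add test compound at a single concentration. Step 3: incubate 48 h. Step 4: record percent growth.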 Values without a mark were called inactive. Activity calls are given as the source filed them. The calls were made as follows: active = growth percent below 10; inactive = the rest.

The test system of the first assay is RXF 393 renal. The experiment in a line: NCI-60 one-dose screen, 48 h (100 = growth as untreated, 0 = no growth, -100 = all killed). Conditions: 10 µM unless noted.
In the case of `C[C@]12CCc3sc(-c4ccccc4O)nc3C1=CC[C@@H]1[C@@H]2CC[C@]2(C)C(=O)CC[C@@H]12`, the growth was 107%.
On to `CC[C@H](C)[C@H](NC(=O)[C@H]1CCCCN1C)C(=O)N(C)[C@H](CC(=O)c1nc(C(=O)N[C@@H](Cc2ccccc2)C[C@H](C)C(=O)O)cs1)C(C)C`, for which the growth was 87.1%.
Still for that read-out and setting: then `COc1cccc(/C=C/[N+](=O)[O-])c1`, with -60.7% (active).
As to `O=C1CC2(CC3(Cl)C(Cl)=C(Cl)C2(Cl)C3(Cl)Cl)C(=O)O1` (stereo not drawn), the growth was 107%.
Same read-out and setting: then `CC12CCC3C(CCC4=CC(=O)CCC43CF)C1CCC2=O` (stereo not drawn), with 67.7%.
For the molecule `Nc1ccc(-c2nc3cc(F)ccc3[se]2)cc1F`, the growth is 82.6%.

The subject of the next assay is SF-268 CNS. The description is as above. Conditions: 10 µM unless noted.
As for `COc1cc2c(=O)n(C3CCCCCCC3)c3c4cc[nH]c4ncc3c2cc1OC`, the growth is 42.4%.
In the case of `C1CCC([PH+](C2CCCCC2)C2CCCCC2[PH+](C2CCCCC2)C2CCCCC2)CC1.[Au].[CH-]1CCCCC1CC1CCCC[N-]1` (stereo not drawn), the growth was -33.6% (active).
Still for that read-out and setting: the value for `CCCCN1CCCC[C@@H]1C(=O)N[C@H](C(=O)N(C)[C@H](C[C@@H](OC(C)=O)c1nc(C(=O)NC2CCC(C(=O)OC)CC2)cs1)C(C)C)C(C)C` (stereo partly drawn) was 48.8%.
Consider `CS(=O)(=O)CCN1CC2CCCC(C2)C1`, for which the growth is 102%.
Take `COC(=O)[C@@H](C)C[C@H](Cc1ccccc1)NC(=O)c1nc([C@@H](C[C@H](C(C)C)N(C)C(=O)[C@@H](NC(=O)[C@H]2CCCCN2C)C(C)C)OC(C)=O)sc1C(C)C`: the growth was 22.1%.
For the molecule `C=CC[Se]C(=O)c1ccccc1OC(C)=O`, the growth was 27.1%.
With `CC(C)[C@@H]1NC(=O)[C@]2(C)CSC(=N2)c2csc(n2)CNC(=O)C[C@@H](/C=C/CCS)OC1=O`, the growth is 11.3%.
With `Clc1cccc(Cl)c1Cl`, the growth is 97.5%.
Consider `O=C(CC1(O)C(=O)Nc2ccc(Cl)cc21)c1ccc(C(=O)NCC2CCC3(CC2)OOC2(CCCCC2)OO3)cc1` (stereo not drawn), for which the growth was 32.9%.
For the molecule `COc1ccc(C(O)(C(=O)O)c2ccc(OC)cc2)cc1`, the growth was 95.3%.
For `CCn1c2ccccc2c2cc(C(=O)c3ccc(C)c4ccccc34)ccc21`, the growth was 19.8%.
For the molecule `COC(=O)[C@]12CCC(C)(C)C[C@H]1[C@H]1C(=O)C[C@@H]3[C@@]4(C)C[C@@]5(CC(C)(C)[C@@H]4CC[C@@]3(C)[C@]1(C)CC2)OO[C@@](C)(C(F)(F)F)O5`, the growth was 93.1%.
With `CC[C@]12C=CCN3CC[C@@]4(c5ccc(OC)cc5N(C)[C@H]4[C@@](O)(C(=O)OC)[C@@H]1OC(=O)CCCC[P+](c1ccccc1)(c1ccccc1)c1ccccc1)[C@@H]32`, the growth was 16.2%.
On to `CCCCCCCCOC(=O)CCN1CC1`, for which the growth is 95.9%.
`CC1[C@H](C)OC(=O)CC(O)CC(O)CC(O)CCC(O)C(O)C[C@]2(O)CC(O)C(C(=O)O)C(CC(OC3O[C@H](C)[C@@H](O)[C@H](N)[C@@H]3O)/C=C/C=C/C=C/C=C/CC/C=C/C=C/[C@H](C)[C@H]1O)O2` (stereo partly drawn): the growth is 109%.
For the molecule `c1cc2c(c3c1CCNC3)OCO2`, the growth was 102%.
On to `Cc1ccc(N2COOC3(OOC2)C2CC4CC(C2)CC3C4)cc1`, for which the growth was 97.9%.
Same read-out and setting: then `O=C(CC1(O)C(=O)N(Cc2ccccc2)c2ccc(Br)cc21)c1ccc(C(=O)NCC2CCC3(CC2)OOC2(CCCCC2)OO3)cc1` (stereo not drawn), with -1.12% (active); and `C[C@@H]1C[C@@]2(C)[C@@H](CC[C@@H]3[C@@H]2CC[C@]2(C)C(=O)CC[C@@H]32)CC1=O`, with 102%.
`CCN(CC)c1ccc2c(c1)OC(N)=C(C#N)C2c1cc(OC)c2c(c1)OCO2` (stereo not drawn): the growth was 21.3%.
In the case of `O=P(Oc1ccc(Cl)cc1)(N1CC1)N1CC1`, the growth is 89%.
Turning to `O=[N+]([O-])c1cc(I)cc([N+](=O)[O-])c1`, the growth is 94.2%.
For the molecule `CC(=O)O[C@H](C[C@H](C(C)C)N(C)C(=O)[C@@H](NC(=O)[C@H]1CCCCN1C)C(C)(C)C)c1nc(C(=O)N[C@@H](Cc2ccccc2)C[C@H](C)C(=O)O)cs1`, the growth was 24.1%.
Turning to `CC[C@H](C)[C@H](NC(=O)[C@H]1CCCCN1C)C(=O)N(C)[C@H](C[C@@H](O)c1nc(C(=O)N[C@@H](Cc2ccccc2)C[C@H](C)C(=O)O)cs1)C(C)C`, the growth is 88.2%.
In the case of `CN1CCC(O)(c2ccc(F)cc2)C(C(=O)c2ccc(F)cc2)C1` (stereo not drawn), the growth was 106%.
For `O=C1NC(=O)C(=Cc2cccn2CCCCCn2c3ccccc3c(=O)c3ccccc32)C(=O)N1`, the growth was 102%.
For `COC(=O)[C@@H](C[C@H](Cc1ccccc1)NC(=O)c1csc([C@@H](C[C@H](C(C)C)N(C)C(=O)[C@@H](NC(=O)[C@H]2CCCCN2C)C(C)C)OC(C)=O)n1)NC(=O)OCc1ccccc1`, the growth was 15.2% [9.5 µM].
As to `CN(C)CCCOc1ccc2c(c1)c(C(=O)C(=O)NCCO)cn2Cc1ccccc1`, the growth is 97.7%.
As for `COc1cc(C=Nc2cc(Cl)cc(Cl)c2)ccc1N(CCCl)CCCl`, the growth was 93%.
In the case of `CCOC(=O)N[C@H]1CCc2c(Br)c(OC)c(OC)c(OC)c2-c2ccc(SC)c(=O)cc21`, the growth was 17.5%.
Consider `C/C(CC(C)(C)N1CC1)=N\NC(=O)Nc1cccc2ccccc12`, for which the growth was 52.9%.
Turning to `C[C@]12CCc3sc(-c4ccccc4O)nc3C1=CC[C@@H]1[C@@H]2CC[C@]2(C)C(=O)CC[C@@H]12`, the growth was 100%.
Take `CC[C@H](C)[C@H](NC(=O)[C@H]1CCCCN1C)C(=O)N(C)[C@H](CC(=O)c1nc(C(=O)N[C@@H](Cc2ccccc2)C[C@H](C)C(=O)O)cs1)C(C)C`: the growth is 84.2%.
On to `COc1cccc(/C=C/[N+](=O)[O-])c1`, for which the growth is 78.2%.
For the molecule `O=C1CC2(CC3(Cl)C(Cl)=C(Cl)C2(Cl)C3(Cl)Cl)C(=O)O1` (stereo not drawn), the growth is 114%.
The same measure, in the same setting: then `CC12CCC3C(CCC4=CC(=O)CCC43CF)C1CCC2=O` (stereo not drawn), with 110%; and `Nc1ccc(-c2nc3cc(F)ccc3[se]2)cc1F`, with 80.8%.
